Among the test systems are OVCAR-8 ovarian; OVCAR-5 ovarian; OVCAR-4 ovarian; SK-OV-3 ovarian; IGROV1 ovarian; OVCAR-3 ovarian; HS 578T breast; NCI/ADR-RES ovarian; T-47D breast; BT-549 breast; MDA-MB-435 melanoma; SW-620 colon; MCF7 breast; HCC-2998 colon; KM12 colon; HCT-116 colon.
Common to all, as to test: NCI-60 one-dose screen, 48 h (100 = growth as untreated, 0 = no growth, -100 = all killed)
Common to all, as to details: 10 µM unless noted

The record followed here is PubChem BioAssay (NCI).

About 83,000 compounds went through this panel and 20% of them were active in at least one assay; those are over-represented in the sample as a whole.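 For each line, cells grew in 96-well plates with the test compound present at a single concentration for 48 hours.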 Unmarked numbers belong to inactive results. Calls of active or inactive are those of the source. How the source made its calls: active means growth percent below 10; inactive means the rest.

Consider `CC(C)(C)c1nn(-c2ccccc2)c2c1COCN2Cc1ccc(Cl)cc1`, for which the growth in the test on OVCAR-8 ovarian was 107%; in the test on OVCAR-5 ovarian it was 90%; with OVCAR-4 ovarian, 77.2%; in the test on SK-OV-3 ovarian it was 92.6%; with IGROV1 ovarian, 117%; in the test with OVCAR-3 ovarian, 104%. The growth with HS 578T breast is 86.2%; in the test on NCI/ADR-RES ovarian, 94.8%; with T-47D breast, 73.6%; with BT-549 breast, 122%; in the test with MDA-MB-435 melanoma it was 100%; in the test on SW-620 colon, 82.9%. Besides, the growth is 80.1% in the test with MCF7 breast, 51.9% in the test with HCC-2998 colon and 86.4% in the test with KM12 colon.

As for `CCCn1c2cc(OCc3cn(-c4ccc(Cl)cc4)nn3)ccc2c2ccnc(C)c21`, the growth in the test with OVCAR-5 ovarian was 78%; in the test with OVCAR-4 ovarian it was 55.5%; with SK-OV-3 ovarian, 73.9%; in the test on IGROV1 ovarian it was 74%; in the test with OVCAR-3 ovarian, 59.3%; in the test on HS 578T breast it was 75%. The growth in the test with NCI/ADR-RES ovarian was 66.3%; with T-47D breast, 52.2%; in the test on BT-549 breast, 87.2%; in the test on MDA-MB-435 melanoma, 101%; with SW-620 colon it was 74.8%; with MCF7 breast, 73.3%. Also, the growth with HCT-116 colon was 41.6%; in the test on HCC-2998 colon, 92.7%; in the test on KM12 colon, 74.1%.

For the compound `O=c1[nH]c2ccccc2cc1-c1nc2ccc(Cl)cc2[nH]1`, the growth is 100% with OVCAR-5 ovarian; 51% in the test with OVCAR-4 ovarian; 14% in the test with SK-OV-3 ovarian; 26.5% with IGROV1 ovarian; 35.5% with OVCAR-3 ovarian; 46.1% with HS 578T breast. In addition, the growth with NCI/ADR-RES ovarian was 74.4%; in the test on T-47D breast it was 35.1%; in the test with BT-549 breast it was 43%; in the test on MDA-MB-435 melanoma, 32.5%; in the test on SW-620 colon it was 42.5%; in the test with MCF7 breast, 23.8%. Besides, the growth was 22.2% in the test on HCT-116 colon, 79.7% with HCC-2998 colon and 5.1% (active) in the test with KM12 colon.

Turning to `COc1ccc(C2=NN(c3ccc(S(N)(=O)=O)cc3)C(c3ccc(Cl)cc3)C2)c(O)c1` (centres undefined), the growth was 54.6% in the test on OVCAR-8 ovarian; 78.3% with OVCAR-5 ovarian; 50.5% in the test with OVCAR-4 ovarian; 85.3% in the test with SK-OV-3 ovarian; 58.6% with OVCAR-3 ovarian; 70.5% with HS 578T breast. The growth was 52.5% in the test on NCI/ADR-RES ovarian; 33.8% in the test on T-47D breast; 84.7% with BT-549 breast; 47.2% with MDA-MB-435 melanoma; 76.2% with SW-620 colon; 28.2% in the test with MCF7 breast. Also, the growth in the test with HCT-116 colon was 24.4%; in the test with HCC-2998 colon it was 60.6%; with KM12 colon it was 41.3%.

Consider `C=C(C)[C@@H]1CC[C@]2(C(=O)n3ccnc3)CC[C@]3(C)[C@H](CC[C@@H]4[C@@]5(C)CCCNC(C)(C)[C@@H]5CC[C@]43C)[C@@H]12`, for which the growth in the test with OVCAR-8 ovarian was 62.8%; in the test with OVCAR-5 ovarian, 74.9%; with OVCAR-4 ovarian, 38.3%; in the test on SK-OV-3 ovarian, 61.9%; in the test on IGROV1 ovarian, 20.4%; in the test with OVCAR-3 ovarian, 30.9%. The growth in the test with HS 578T breast was 47.4%; in the test with NCI/ADR-RES ovarian it was 32.9%; in the test with T-47D breast, 11.4%; with BT-549 breast, 40.2%; in the test on MDA-MB-435 melanoma it was -34.4% (active); with SW-620 colon it was -62.8% (active). The growth in the test with MCF7 breast was -20.3% (active); with HCT-116 colon it was -76.7% (active); with HCC-2998 colon, 6.43% (active); with KM12 colon, 28.4%.

Turning to `O=C(CCCCCCCCC(=O)Nc1cccc(C2=NCCN2)c1)Nc1cccc(C2=NCCN2)c1`, the growth in the test on OVCAR-8 ovarian was 107%; in the test with OVCAR-5 ovarian, 109%; in the test with OVCAR-4 ovarian, 102%; with SK-OV-3 ovarian, 113%; in the test with IGROV1 ovarian, 104%; in the test with OVCAR-3 ovarian, 112%. Also, the growth with HS 578T breast is 113%; in the test with NCI/ADR-RES ovarian, 104%; in the test with T-47D breast it was 81%; in the test with BT-549 breast, 92.2%; in the test on MDA-MB-435 melanoma, 99.2%; in the test with SW-620 colon, 97.1%. Also, the growth was 49.9% in the test with MCF7 breast, 98.3% in the test with HCT-116 colon, 95.7% with HCC-2998 colon and 95.5% in the test on KM12 colon.

In the case of `COc1ccc2nc(-c3ccc(Cl)cc3)cc(C(=O)N3N=C(c4ccc(N)cc4)CC3c3ccccc3)c2c1` (centres undefined), the growth was 54% in the test with OVCAR-8 ovarian; 80.9% with OVCAR-5 ovarian; 65.8% in the test on OVCAR-4 ovarian; 46.1% in the test with SK-OV-3 ovarian; 53.9% in the test with IGROV1 ovarian; 9.64% (active) with OVCAR-3 ovarian. Besides, the growth in the test with HS 578T breast is 48.4%; in the test with NCI/ADR-RES ovarian it was 15.2%; with T-47D breast it was 38.8%; in the test with BT-549 breast, 44%; in the test on MDA-MB-435 melanoma it was 4.25% (active); in the test on SW-620 colon, 36%. Also, the growth in the test with MCF7 breast was 11.9%; with HCT-116 colon it was 34.8%; with HCC-2998 colon it was 70.3%; in the test on KM12 colon, 18.7%.

In the case of `O=C(O)c1cc(N=Nc2ccc(-c3ccc(N=Nc4c(S(=O)(=O)O)cc5ccc(Nc6ccccc6)cc5c4O)cc3)cc2)ccc1O`, the growth in the test on OVCAR-5 ovarian is 109%; with OVCAR-4 ovarian, 102%; with SK-OV-3 ovarian, 98.4%; in the test on IGROV1 ovarian, 100%; in the test on OVCAR-3 ovarian, 103%; in the test on HS 578T breast it was 106%. Besides, the growth in the test with NCI/ADR-RES ovarian was 104%; in the test with T-47D breast, 89.1%; in the test on BT-549 breast it was 115%; in the test with MDA-MB-435 melanoma, 106%; with SW-620 colon, 102%; in the test on MCF7 breast, 92.3%. Moreover, the values for the growth in the test with HCT-116 colon, in the test with HCC-2998 colon and in the test with KM12 colon were 105%, 89.8% and 99.6%, respectively.

Consider `Nc1c(C(=O)Nc2ccccn2)sc2nc3c(cc12)CCCCCC3`, for which the growth with OVCAR-8 ovarian is 19.3%; with OVCAR-5 ovarian it was 46.6%; with OVCAR-4 ovarian it was 23.6%; with SK-OV-3 ovarian it was 19%; in the test with OVCAR-3 ovarian, -44.5% (active); in the test with HS 578T breast, 18.9%. For the same compound, the growth with NCI/ADR-RES ovarian was 18.8%; with T-47D breast, 23.4%; with BT-549 breast, 31%; with MDA-MB-435 melanoma, -57.5% (active); in the test with SW-620 colon, 19%; in the test on MCF7 breast, 15.6%. For the same compound, the growth is 7.24% (active) in the test with HCT-116 colon, 48.9% in the test on HCC-2998 colon and 14.4% in the test with KM12 colon.

`Cc1cnc(SCc2ccc(Cl)cc2)[nH]c1=S`: the growth with OVCAR-8 ovarian was 101%; in the test on OVCAR-5 ovarian, 97.5%; with OVCAR-4 ovarian it was 92.3%; in the test with SK-OV-3 ovarian it was 108%; in the test on IGROV1 ovarian it was 103%; in the test with OVCAR-3 ovarian, 94.1%. Further, the growth in the test on HS 578T breast is 112%; in the test on NCI/ADR-RES ovarian it was 103%; in the test on T-47D breast, 88%; in the test with BT-549 breast it was 108%; in the test with MDA-MB-435 melanoma it was 104%; in the test with SW-620 colon it was 111%. Besides, the growth was 95.6% with MCF7 breast, 101% in the test with HCT-116 colon, 108% with HCC-2998 colon and 96.3% in the test with KM12 colon.
